# Source: PubChem BioAssay (EPA / NIEHS)
# “And” between values parts separate entries of the source, which are not always exact repeats. Equal entries are not always repeated. The source made the active and inactive calls. The calls were made as follows: active = hit-call score of the fitted dose curve at least 0.9, where 1 is the maximum; inactive = score below 0.9.
# Test: CCTE_Shafer_MEA_dev_mutual_information_norm: CCTE's Neural Network Formation Assay for Mutual Information Normalization, Shafer Lab (AID 2284091);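 as to AC50: mutual information between electrodes summarised as area under curve across four recording days; potency is for a decrease in mutual information relative to DMSO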
# Outline: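 Primary rat cortical neurons on PEI-coated 48-well MEA plates, 1.5 x 10^5 cells/well, exposed from day 0 through day 12 with re-dosing at DIV 5 and 9. Mutual information between electrodes recorded days 5, 7, 9, 12; trapezoidal AUC, loss-of-signal fit versus DMSO.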
SMILES,outcome,AC50
c1ccc2c(c1)ccc1ccccc12,inactive,
CC#C[C@]1(O)CC[C@H]2[C@@H]3CCC4=CC(=O)CCC4=C3[C@@H](c3ccc(N(C)C)cc3)C[C@@]21C,,1.07 µM (active) and 11.7 µM (active)
OCCC(F)(F)C(F)(F)C(F)(F)C(F)(F)C(F)(F)C(F)(F)F,inactive,
CC1=C(/C=C/C(C)=C/C=C/C(C)=C/C(=O)O)C(C)(C)CCC1,,7.47 µM (active)
c1ccc2c(c1)Cc1ccccc1-2,inactive,
CN1CCC[C@H]1c1cccnc1,inactive,
OCCC(F)(F)C(F)(F)C(F)(F)C(F)(F)C(F)(F)C(F)(F)C(F)(F)C(F)(F)F,inactive,
C=C(C)C(=O)OCCC(F)(F)C(F)(F)C(F)(F)C(F)(F)C(F)(F)C(F)(F)F,inactive,
CC(O)CO (stereo not given),inactive,
c1ccc2cc3c(ccc4ccccc43)cc2c1,inactive,
